{
  "source": "PubChem BioAssay AID651599",
  "about": "(National Center for Advancing Translational Sciences (NCATS), 2012)",
  "note": "Results filed as inconclusive are left out. A call without a number means that no potency is given here. The source made the active and inactive calls. The call rests on the fitted dose curve; in most records, active means well fitted inhibition curve with a large enough effect; inconclusive means small, poorly fitted or top-dose-only effect; inactive means no such curve, though single readings can be large or run the other way. Potency means the concentration at half of the fitted maximal effect.",
  "data": [
    {"biological_target": "Tumor susceptibility gene 101 protein (Homo sapiens) (UniProt Q99816)", "sequence (Q99816 whole entry, looked up, the tested form may be a part)": "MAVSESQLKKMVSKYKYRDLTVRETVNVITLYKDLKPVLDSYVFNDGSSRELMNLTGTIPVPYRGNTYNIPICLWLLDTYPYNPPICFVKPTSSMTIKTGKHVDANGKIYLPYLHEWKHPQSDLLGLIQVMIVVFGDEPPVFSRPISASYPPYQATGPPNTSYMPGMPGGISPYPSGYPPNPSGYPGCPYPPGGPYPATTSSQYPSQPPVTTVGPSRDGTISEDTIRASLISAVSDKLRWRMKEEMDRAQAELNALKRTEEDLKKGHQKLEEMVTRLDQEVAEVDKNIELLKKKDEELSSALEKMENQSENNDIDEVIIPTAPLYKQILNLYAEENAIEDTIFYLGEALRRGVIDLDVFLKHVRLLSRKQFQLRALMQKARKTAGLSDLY", "test": "qHTS Assay for Iinhibitors of HIV-1 Budding by Blocking the Interaction of PTAP/TSG101: Hit Validation in TR assay", "details": "Tsg101 binding domain + Texas Red-labeled PTAP peptide, fluorescence polarization, 20 min; series mostly up to 57.5 µM", "excerpt": "Stages of the HIV-1 replication cycle, specifically virus assembly and release, provide underexploited targets for the development of novel antiviral inhibitors. The late stages of HIV-1 replication are mediated by the Gag precursor protein, Pr55Gag. Expression of Pr55Gag is both necessary and sufficient for the production of virus-like particles from Gag-expressing cells. The Gag protein hijacks key host proteins involved in endocytic machinery of the host cell to promote endosomal processing and viral budding. The budding process requires a direct interaction between a […] (PTAP) motif in the p6 domain of Gag and the cellular endosomal sorting protein known as Tsg101. In this way, the Gag PTAP motif promotes the host cells to recruit viral particles to the plasma membrane where the new viral particles are released, effectively turning the host cells into viral factories. A fluorescence anisotropy assay has been developed to quantitatively measure the PTAP-Tsg101 interaction which can be used to screen for inhibitors of this interaction.\nThis hit validation assay is similar to the primary assay but uses the Texas Red label instead of FITC.\nNIH Molecular Libraries Probe Production Network [MLPCN]\nNIH Chemical Genomics Center [NCGC]\nPI Name: Dr. Eric Freed, NCI\nTwo uL of the Tsg101 binding domain in buffer (10 mM HEPES pH 7.5; 0.15 M NaCl, 0.01% Tween 20; 3 mM EDTA;0.1 mM TCEP) was dispensed into Greiner black MB 1536-well plates (final concentration 10 uM). Then, 23 nL of compounds or DMSO were delivered to each well using a pin tool. Finally, 2 uL of a TR-labeled peptide containing the PTAP motif (1) in the same buffer was dispensed (50 nM final concentration) and the binding was allowed to proceed for 20 min. at r.t. Fluorescent polarization was determined using TR excitation and polarized emission filters on a Perkin Elmer Viewlux.\nKeywords: Tsg101, PTAP, Gag, HIV, fluorescent polarization, MLSMR, MLPCN, NIH Roadmap, qHTS, NCGC", "values": [
      {"smiles": "Nc1cc2nc3ccccc3nc2cc1N", "Potency": "inactive"},
      {"smiles": "Nc1ccc2nonc2c1[N+](=O)[O-]", "Potency": "inactive"},
      {"smiles": "COc1cccc2c1C(=O)c1c(O)c3c(c(O)c1C2=O)CC(O)(C(C)=NO)CC3OC1CC(N)C(O)C(C)O1", "note": "(stereo unspecified)", "Potency": "inactive"},
      {"smiles": "CCOC(=O)[C@]1(C#N)[C@@H]2C=CC(C(C)=O)=CN2[C@@H](C(N)=O)[C@@H]1c1ccsc1", "Potency": "inactive"},
      {"smiles": "N#CC(C#N)=Cc1ccc(-c2ccccc2F)o1", "Potency": "inactive"},
      {"smiles": "CCOC(=O)c1c(/N=C/c2c(O)n(-c3ccccc3F)c(=S)[nH]c2=O)sc2c1CCCC2", "Potency": "inactive"},
      {"smiles": "C#CCN1C(=O)S/C(=C\\c2ccc(N3CCOCC3)cc2C)C1=O", "Potency": "inactive"},
      {"smiles": "O=[N+]([O-])c1ccc(NCc2ccccc2)c2nonc12", "Potency": "inactive"},
      {"smiles": "Nc1ccc2ccc3cccc[n+]3c2c1", "Potency": "16.3 µM (active)"},
      {"smiles": "C=CCN1CCC2(C)c3cc(O)ccc3CC1C2C", "note": "(stereo unspecified)", "Potency": "inactive"},
      {"smiles": "CC(C)C[C@H]1C(=O)N2CCC[C@H]2[C@]2(O)O[C@](NC(=O)[C@@H]3C=C4c5cccc6[nH]cc(c56)C[C@H]4N(C)C3)(C(C)C)C(=O)N12", "Potency": "inactive"},
      {"smiles": "COc1ccc(N2C(=O)NC(=O)/C(=C\\c3cn(C)c4ccccc34)C2=O)cc1", "Potency": "inactive"},
      {"smiles": "CN1CCN(c2ccc([N+](=O)[O-])c3no[n+]([O-])c23)CC1", "Potency": "inactive"},
      {"smiles": "CN1CC=C2C(C#N)=C(N)C(C#N)(C#N)C(c3ccncc3)C2C1", "note": "(stereo unspecified)", "Potency": "inactive"},
      {"smiles": "CCN(CC)c1ccc(N=Cc2c(O)n(-c3ccc(OC)cc3)c(=O)[nH]c2=O)cc1", "Potency": "inactive"},
      {"smiles": "CN1Cc2c(c(C#N)c(N)n(C)c2=S)CC1(C)C", "Potency": "inactive"},
      {"smiles": "CC1=C[C@@H]2c3cccc4[nH]cc(c34)C[C@H]2N(C)C1", "Potency": "inactive"},
      {"smiles": "CC(C)C[C@H]1C(=O)N2CCCC2[C@]2(O)O[C@](NC(=O)[C@@H]3C=C4c5cccc6[nH]cc(c56)CC4N(C)C3)(C(C)C)C(=O)N12", "note": "(stereo partly specified)", "Potency": "inactive"},
      {"smiles": "CCOC(=O)C1CCCN(c2ccc([N+](=O)[O-])c3nonc23)C1", "note": "(stereo unspecified)", "Potency": "inactive"},
      {"smiles": "CN1/C(=C\\C=C2C(=O)NC(=S)NC2=O)C(C)(C)c2ccccc21", "Potency": "inactive"},
      {"smiles": "N#CCN1CCN(c2ccc(C(F)(F)F)cc2)CC1", "Potency": "inactive"},
      {"smiles": "Cc1cc(N2CCCC2)ccc1C=C(C#N)C#N", "Potency": "inactive"},
      {"smiles": "CC1=NCCc2c1[nH]c1cc(O)ccc21", "Potency": "inactive"},
      {"smiles": "CCN(CC)C(=O)Cn1cc(C=C2C(=O)N(C)C(=O)N(C)C2=O)c2ccccc21", "Potency": "inactive"},
      {"smiles": "O=C1NC(=O)N(c2ccc(F)cc2)C(=O)/C1=C/c1ccc2c(c1)CCCN2Cc1ccccc1", "Potency": "inactive"},
      {"smiles": "O=c1cc(C(F)(F)F)c2cc3c4c(c2o1)CCCN4CCC3", "Potency": "inactive"}
    ]}
  ]
}
